Only some compounds are listed: those with a hit (about 28% of all), similar ones and a draw of the others.
Plk1 PBD FP: Plk1 (human) PBD binding inhibition; 97,000 tested, 0.13% active; Plk1 PBD phosphopeptide binding, fluorescence polarization; inhibition, %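 (tested at about 20 µM)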; P53350; in the data active = inhibition above about 34%, passing the limit was not always enough
CYP2C9 inh: inhibitors of human CYP2C9. P11712. inhibition, % at 5 µM. CYP2C9 Supersomes, luciferin-H conversion, luminescence. 96,000 tested, 20% active. AID 777;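 active = blocking of liver enzyme CYP2C9 beyond about 50% at 5 µM, limit read from the data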
Target sequence (P11712 whole entry, looked up): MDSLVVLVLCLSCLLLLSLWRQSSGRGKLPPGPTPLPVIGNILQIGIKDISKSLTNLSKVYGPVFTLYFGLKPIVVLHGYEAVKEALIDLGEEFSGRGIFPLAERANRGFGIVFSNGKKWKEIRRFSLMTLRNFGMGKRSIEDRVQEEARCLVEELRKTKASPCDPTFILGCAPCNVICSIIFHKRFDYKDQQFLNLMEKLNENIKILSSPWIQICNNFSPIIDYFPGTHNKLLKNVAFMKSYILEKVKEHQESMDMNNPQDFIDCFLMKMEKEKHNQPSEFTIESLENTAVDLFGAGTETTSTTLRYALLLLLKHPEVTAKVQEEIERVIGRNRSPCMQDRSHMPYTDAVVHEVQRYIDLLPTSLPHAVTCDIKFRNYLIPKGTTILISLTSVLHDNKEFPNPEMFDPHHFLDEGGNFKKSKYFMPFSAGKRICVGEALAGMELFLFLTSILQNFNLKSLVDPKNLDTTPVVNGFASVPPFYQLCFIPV
PLK1 kinase inh: inhibitors of human PLK1 kinase; P53350; recombinant PLK1 kinase, TR-FRET peptide phosphorylation; inhibition, % at 10 µM; 97,000 tested, 0.53% active;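 active = inhibition of 50% or more in the single-concentration screen; inactive = inhibition below 50%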
CYP2C19 inh: blocks human cytochrome P450 2C19; AID 778; inhibition, % at 5 µM; 96,000 tested, 21% active; CYP2C19 Supersomes, luciferin-H EGE luminescence, 30 min;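 active = CYP2C19 inhibition above a set limit at 5 µM in the primary screen, cut at about 50% in these data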
CYP2C19 act: activators of human cytochrome P450 2C19; P33261; recombinant CYP2C19, luciferin-H EGE luminescence; hits give high values; 0 = fully inhibited enzyme, 1 = untreated enzyme; activation factor at 5 µM; 96,000 tested, under 10 active; AID 1025;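 active = activation factor of at least 2 at 5 µM in the primary screen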
CYP2C9 act: activators of human CYP2C9; AID 1024; 96,000 tested, 1.4% active; activation factor at 5 µM; recombinant CYP2C9, luciferin-H conversion, luminescence; hits give high values; factor 1 = untreated enzyme, 0 = blocked; P11712;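 active = activation factor of 2 or more for CYP2C9 at a 5 µM dose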
Large screens that a line does not name were inactive.

CCCc1cc(C(=O)NC2CCCCC2)no1	none (no result: Plk1 PBD FP, PLK1 kinase inh)
CC(=O)N1c2c(ccc3ccccc23)C(C)CC12CCCCC2 (configuration not stated)	CYP2C9 inh 93, CYP2C19 inh 98
Cc1onc(COc2ccccc2O)c1Br	CYP2C19 inh 73
Cc1c(C(=O)Nc2ccc(C(=O)O)cc2)cnn1C	none
CCc1ccc(OCc2nnc(SCCN3CCOCC3)n2C)cc1	none
O=C(CCC1CCCC1)N1CCN(C(=O)c2cccnc2)CC1	CYP2C19 inh 70
N#C/C(=C(/O)CN1C(=O)c2ccccc2C1=O)c1nc2ccccc2[nH]1	CYP2C9 inh 51
CCOC(=O)Cn1nc(C)c(-c2ccccc2)c1N	none
O=C1c2ccccc2C(=O)N1CCSc1n[nH]c(=S)s1	CYP2C9 inh 82
COCCn1c(SCC(=O)Nc2sc(C)c(C)c2C#N)nnc1-c1ccc(OC)cc1	CYP2C9 inh 54
CC(=O)N(CN1C(=O)c2ccc([N+](=O)[O-])cc2C1=O)c1ccc(F)cc1	none
COc1ccccc1CNC(=O)C1CCN(S(=O)(=O)N2CCCCC2)CC1	CYP2C9 act 2.2
Cn1c(=O)n(C)c2cc(S(=O)(=O)NCCOCCO)ccc21	none
Cc1oncc1C(=O)NC(C)C	none
FC(F)(F)c1cc(-c2ccc(Cl)cc2)nc2ncnn12	none
CCc1nnc(NC(=O)CSc2nnc(-c3ccccc3OC)n2-c2ccccc2)s1	none (no result: CYP2C9 inh, CYP2C19 inh, CYP2C19 act, CYP2C9 act)
O=[N+]([O-])c1cc(-c2ccc(/C=N/c3nc4ccccn4c3-c3ccco3)o2)ccc1Cl	none
Cc1ccc2cc(C(c3nnnn3C3CCCC3)N(Cc3cccnc3)Cc3ccco3)c(=O)[nH]c2c1 (configuration not stated)	CYP2C9 inh 74, CYP2C19 inh 92 (no result: Plk1 PBD FP, PLK1 kinase inh)
O=C1C=C(c2ccccc2)OC(=O)C1C(=O)c1ccccc1 (configuration not stated)	none (no result: CYP2C9 inh, CYP2C19 inh, CYP2C19 act, CYP2C9 act)
CC(C)n1c(N2CCN(C(=O)Nc3ccccc3)CC2)nc2ccccc21	CYP2C9 inh 52
CCOC(=O)C1CCN(c2ncnc3c2[nH]c2cccc(OC)c23)CC1	CYP2C9 inh 51, CYP2C19 inh 61
Cc1ccc2[nH]c(=O)c(CN(Cc3ccco3)C(=O)c3cccs3)cc2c1	none (no result: CYP2C9 inh, CYP2C19 inh, CYP2C19 act, CYP2C9 act)
CS(=O)(=O)N(CC(=O)NCc1ccccc1Cl)Cc1ccccc1	none (no result: CYP2C9 inh, CYP2C19 inh, CYP2C19 act, CYP2C9 act)
COc1ccc(-c2nc(C#N)c(NC(C)c3ccccc3)o2)cc1OC (configuration not stated)	CYP2C9 inh 53
CN(CC(=O)NCc1ccc2c(c1)OCO2)S(=O)(=O)c1ccc(Br)s1	CYP2C9 inh 89, CYP2C19 inh 70
CCCCC(=O)c1c(O)c2ccccc2oc1=O	none
O=C(CCN1CCN(CC(=O)Nc2ccccc2F)CC1)Nc1ccccc1F	CYP2C19 inh 74
O=C(NCC1CCCO1)c1onc(CSc2cccc(Cl)c2)c1C(=O)O (configuration not stated)	CYP2C9 inh 55
COC(=O)CC(NC(=O)c1ccco1)c1ccc(C(C)C)cc1 (configuration not stated)	none
O=C(NC1CCCCCC1)c1ccc(CN2CCOCC2)cc1	none
O=C(CSc1nnc(-c2ccccn2)n1Cc1ccccc1)N1CCCC1	none
c1ccc2c(c1)CCCN2Cc1nnnn1C1CCCC1	CYP2C9 inh 59.2, CYP2C19 inh 95.9
Cc1nn(C(C)(C)C)c(OC(=O)c2cccs2)c1Sc1ccccc1	CYP2C9 inh 65
Cc1ccc(/C=C2/NC(=O)N(c3ccccc3)C2=O)o1	CYP2C19 inh 68.2
O=C(NCc1ccc2c(c1)OCO2)C1CC(=O)N(c2ccc(O)cc2)C1 (configuration not stated)	CYP2C9 act 2.1
Cn1ncc(C#N)c1NC(=O)c1cc(-c2ccccc2Cl)on1	none
Cc1ccc(NC(=O)c2cc(N3C(=O)C4CC=CCC4C3=O)ccc2N2CCOCC2)cc1Cl (configuration not stated)	none
CCCCNC(=S)NNC(=O)c1sccc1C	CYP2C19 inh 88
COc1ccc(-n2c(Cc3cccn3C)nnc2SCC(=O)N2CCCc3ccccc32)cc1	none
COc1ccc2c(c1)CC/C(=C\c1ccc(OC)c(Cn3cccn3)c1)C2=O	CYP2C9 inh 91.0, CYP2C19 inh 97.4
CCN(CC)C(=O)C1CCN(S(=O)(=O)c2cccc3nonc23)CC1	CYP2C19 inh 65
Cc1cc(C)nc(N/N=C/C(Cl)=C/c2ccccc2)n1	none
CC(C)(C)C(=O)CSc1nc2ncc(Br)cc2[nH]1	CYP2C19 inh 91
COc1ccc(C2N=C(Nc3ccc(C)cc3)Nc3nc(C)cc(=O)n32)cc1 (configuration not stated)	none

Source: PubChem (several laboratories)
